Where “and” joins values, the source holds several entries; their conditions need not be identical. Identical values can stand only once. Values without a mark were called inactive. Inconclusive results are not listed. Calls of active or inactive are those of the source. Unless noted, calls come from the whole dose curve; as a rule, active = well fitted curve in the direction sought with a large enough effect in the repeat runs; inconclusive = weak or mixed curves; inactive = no such curve, though single readings can be large; an effect the other way counts as inactive or inconclusive.

Test [1] is described as follows: qHTS assay to identify small molecule antagonists of the estrogen related receptor (ERR) signaling pathway from Tox21 library - cell viability counter screen (AID 1224834). Note: nearly all actives have a fitted effect of over 30% in size. An outline of the steps:
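ERR reporter cells were plated 6 h before compound addition, then exposed to test compounds in DMSO for 17.5 h at 37 C. Viability was read as CellTiter-Fluor fluorescence after a 30-minute incubation at 37 C.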

Test [2] has as its target Luciferin 4-monooxygenase (Photinus pyralis) (UniProt P08659). As to the kind of experiment: qHTS assay to identify small molecule inhibitors of firefly luciferase (AID 1224835). Note: nearly all actives have a fitted effect of over 25% in size. Note: potency is the fitted concentration of half-maximal effect. Summed up:
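Biochemical qHTS: compounds run as interplate titrations against purified firefly enzyme, with D-luciferin and ATP each at its KM concentration. Light output recorded by CCD imaging.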
For orientation: Quantitative high-throughput screening tests each substance at several concentrations.

Test [3] in a line: qHTS assay to identify small molecule agonists of the constitutive androstane receptor (CAR) signaling pathway - cell viability counter screen (AID 1224836). Note: nearly all actives have a fitted effect of over 45% in size. Summed up:
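Using CellTiter-Fluor, viability of HepG2 cells harbouring hCAR and CYP2B6-2.2kb was measured following 23 h incubation with a 15-concentration compound series plus PK11195 (0.75 uM final).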

Test [4] is described as follows: qHTS assay to identify small molecule antagonists of the constitutive androstane receptor (CAR) signaling pathway - cell viability counter screen (AID 1224837). Note: nearly all actives have a fitted effect of over 45% in size. An outline of the steps:
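HepG2 cells stably expressing hCAR and a CYP2B6-2.2kb reporter were plated and pre-incubated 4 hr at 37 C/5% CO2, then given compounds at 15 concentrations plus 50 nM CITCO (final). After 23 hr, viability was read by CellTiter-Fluor fluorescence.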

The target in test [5] is Nuclear receptor subfamily 1 group I member 3 (Homo sapiens) (UniProt Q14994). Put plainly: qHTS assay to identify small molecule antagonists of the constitutive androstane receptor (CAR) signaling pathway (AID 1224838). Note: nearly all actives have a fitted effect of over 40% in size. Summed up:
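HepG2 cells stably co-transfected with hCAR and a CYP2B6-2.2kb luciferase reporter were seeded 4 h before compound addition at 15 concentrations. Cells were stimulated with 50 nM CITCO (final) for 24 h at 37 C; luciferase luminescence was then read.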

For test [6] the target is unchanged. As to the kind of experiment: qHTS assay to identify small molecule agonists of the constitutive androstane receptor (CAR) signaling pathway (AID 1224839).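 Note: HepG2 cells stably carrying human CAR and a CYP2B6 luciferase reporter; nearly all actives have a fitted effect of over 15% in size.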 An outline of the steps:
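Double-stable HepG2 cells (hCAR, CYP2B6-2.2kb) seeded 4 h before compound addition. Exposure 24 h with 0.75 uM PK11195 final. Luciferase detected by ONE-Glo.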

Test [7] is described as follows: qHTS assay to identify small molecule antagonists of the estrogen related receptor signaling pathway with the pleiotropic PPARgamma coactivator (PGC) from Tox21 10K library - cell viability counter screen (AID 1224840; active = well fitted cell-killing curve with a large enough effect in the repeat runs, not every such curve was filed as active; note: nearly all actives have a fitted effect of over 40% in size). An outline of the steps:
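PGC/ERR cells were seeded at 2,000 cells/well and left 6 hours at 37 C/5% CO2 before pin-tool addition of compounds in DMSO. After 17.5 hours at 37 C, CellTiter-Fluor was added and fluorescence read 30 minutes later.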

Test [8] addresses Thyrotropin receptor (Homo sapiens) (UniProt P16473). Put plainly: qHTS assay to identify small molecule agonists of the thyroid stimulating hormone receptor (TSHR) signaling pathway (AID 1224843; calls by dose curve; note: nearly all actives have a fitted effect of over 45% in size; note: potency is the fitted concentration of half-maximal effect). Summed up:
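TSHR-HEK293 cells in agonist mode, 30 min room-temperature step, then cAMP measured by competitive HTRF (cAMP-d2 with anti-cAMP cryptate) after 1 h at room temperature. Tested at 15 concentrations in triplicate.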

A short description of test [9]: qHTS assay to identify small molecule agonists of the hypoxia (HIF-1) signaling pathway - cell viability counter screen (AID 1224844; calls by dose curve; note: nearly all actives have a fitted effect of over 50% in size; note: potency is the fitted concentration of half-maximal effect). An outline of the steps:
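HRE-bla ME-180 cells in medium with 0.5% dialyzed FBS were preincubated 5 hrs at 37C, exposed to compounds for 17 hrs, then viability was read as CellTiter-Glo luminescence after 30 min at room temperature, in the reporter wells.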

Test [10] can be described thus: qHTS assay to identify small molecule agonists of H2AX (AID 1224845; active = well fitted activation curve with a large enough effect in the signal ratio in the repeat runs, not every such curve was filed as active; the % refers to the signal ratio). An outline of the steps:
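Wild-type CHO-K1 cells, plated overnight, exposed 3hr at 37C to 15 concentrations (0.76% DMSO final). Lysed, then HTRF anti-pH2AX (S139) cryptate and anti-H2AX-d2 antibodies, 24 hr room temperature; 665/620 nm emission read.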

A short description of test [11]: qHTS assay to identify small molecule agonists of H2AX - cell viability counter screen (AID 1224847; calls by dose curve; note: top concentration of the series differs between compounds; nearly all actives have a fitted effect of over 30% in size). Summed up:
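Quantitative HTS viability measurement: CHO-K1 wild-type cells in serum (10% FBS) medium, short 3 hr drug exposure at 37C with 0.76% DMSO, CellTiter-Glo luminescent detection.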

Test [12] can be described thus: qHTS RealTime-Glo MT Cell Viability Assay in HepG2 cells - 24 hour (AID 1224867). Note: nearly all actives have a fitted effect of over 50% in size. An outline of the steps:
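Compound treatment began 5 h after plating HepG2 cells (600/well) with NanoLuc luciferase and prosubstrate. Plates stayed at 37 C for 40 h; luminescence was captured at six time points, 0 h through 40 h.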

A short description of test [13]: qHTS RealTime-Glo MT Cell Viability Assay in HEK293 cells - 32 hour (AID 1224868). Note: top concentration of the series differs between compounds; nearly all actives have a fitted effect of over 50% in size. Summed up:
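Quantitative high-throughput screen of the Tox21 10K library in HEK293: cells and RealTime-Glo reagents plated together, compound added at 5 h, luminescence monitored through 40 h at 37 C.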

Test [14] can be described thus: A CellTox Green Cytotoxicity Assay to monitor cytotoxicity in HEK293 cells - 0 hour (AID 1224869). Note: nearly all actives have a fitted effect of over 50% in size. Summed up:
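HEK293 cells premixed with CellTox Green dye were seeded at 600 cells/well and left 5 h at 37 C/5% CO2 before pin transfer of 23 nL compound in DMSO. Fluorescence from dye bound to dead-cell DNA was read during 40 h treatment.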

A short description of test [15]: qHTS assay to identify small molecule antagonists of the estrogen related receptor signaling pathway with the pleiotropic PPARgamma coactivator (PGC) from Tox21 10K library (AID 1224841; call rule not given here). An outline of the steps: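 PGC/ERR reporter cells were seeded at 2,000 cells/well and held 6 hours at 37 C/5% CO2 before pin-tool addition of compounds in DMSO. After 18 hours at 37 C, One-Glo was added and luminescence read after 30 minutes at room temperature.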

The nature of test [16]: qHTS assay to identify small molecule agonists of the estrogen related receptor signaling pathway with the pleiotropic PPARgamma coactivator (PGC) from Tox21 10K library (AID 1224842). Note: nearly all actives have a fitted effect of over 15% in size. Summed up: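 PGC/ERR reporter cell line, 2,000 cells per well, incubated 6 h at 37 C before 23 nL compound in DMSO was added. After 18 h at 37 C, One-Glo luminescence read following 30 min at room temperature.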

Test [17] in a line: qHTS assay to identify small molecule agonists of the hypoxia (HIF-1) signaling pathway (AID 1224846; active = well fitted activation curve with a large enough effect in the signal ratio in the repeat runs, not every such curve was filed as active; the % refers to the signal ratio). An outline of the steps: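 HRE-bla ME-180 cells (beta-lactamase reporter under hypoxia response element) were plated at 2,000 cells/well in medium with 0.5% dialyzed FBS, rested 5 hrs, then given compounds in DMSO for 17 hrs at 37C, 5% CO2. Reporter induction was read with CCF4-AM FRET substrate.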

Test [18] in a line: qHTS assay to identify small molecule antagonists of the estrogen related receptor (ERR) signaling pathway from Tox21 library (AID 1224848). Note: nearly all actives have a fitted effect of over 50% in size. Summed up:
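ERR reporter cell line (from NTP) seeded 2,000 cells/well, rested 6 h at 37 C/5% CO2, then pin-dosed with compounds in DMSO. After 18 h at 37 C, ONE-Glo added; luminescence read after 30 min at room temperature.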

A short description of test [19]: qHTS assay to identify small molecule agonists of the estrogen related receptor (ERR) signaling pathway from Tox21 library (AID 1224849; calls by dose curve; note: nearly all actives have a fitted effect of over 15% in size). The following applies: ERR reporter cell line, ONE-Glo luciferase, 18 h. Summed up: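 ERR reporter cell line (NTP) seeded, rested 6 h at 37 C/5% CO2, then pinned with Tox21 compounds in DMSO. After 18 h at 37 C, ONE-Glo luciferase luminescence was read following 30 min at room temperature.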
% is set by controls: 0 for no effect and ±100 for the full control effect.

Chain of Luciferin 4-monooxygenase (Photinus pyralis) (P08659 whole entry, looked up): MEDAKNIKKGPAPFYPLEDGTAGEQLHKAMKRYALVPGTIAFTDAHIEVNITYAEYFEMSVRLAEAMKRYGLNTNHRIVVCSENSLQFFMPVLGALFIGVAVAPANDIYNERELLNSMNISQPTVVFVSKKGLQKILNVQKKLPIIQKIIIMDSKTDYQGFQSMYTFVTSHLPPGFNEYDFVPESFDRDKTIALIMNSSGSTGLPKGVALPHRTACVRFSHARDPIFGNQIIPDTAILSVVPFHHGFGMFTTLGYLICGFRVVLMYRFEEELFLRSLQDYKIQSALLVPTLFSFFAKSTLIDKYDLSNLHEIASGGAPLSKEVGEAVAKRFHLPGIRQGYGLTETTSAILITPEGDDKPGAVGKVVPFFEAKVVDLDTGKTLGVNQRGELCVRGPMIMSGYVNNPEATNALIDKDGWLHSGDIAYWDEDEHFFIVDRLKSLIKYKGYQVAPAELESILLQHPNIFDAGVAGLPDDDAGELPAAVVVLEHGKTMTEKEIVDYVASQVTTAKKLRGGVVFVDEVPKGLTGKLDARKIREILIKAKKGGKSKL
Chain of Nuclear receptor subfamily 1 group I member 3 (Homo sapiens) (Q14994 whole entry, looked up): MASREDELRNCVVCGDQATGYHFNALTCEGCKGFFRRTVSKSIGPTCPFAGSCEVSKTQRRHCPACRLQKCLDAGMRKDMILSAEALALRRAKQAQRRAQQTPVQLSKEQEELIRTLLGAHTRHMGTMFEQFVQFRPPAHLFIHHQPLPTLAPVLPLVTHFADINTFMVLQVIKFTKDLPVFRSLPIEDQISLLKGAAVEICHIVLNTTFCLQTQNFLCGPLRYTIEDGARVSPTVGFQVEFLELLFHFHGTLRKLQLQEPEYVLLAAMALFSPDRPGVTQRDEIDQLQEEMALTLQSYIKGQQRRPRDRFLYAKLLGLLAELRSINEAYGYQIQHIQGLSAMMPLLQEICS
Chain of Thyrotropin receptor (Homo sapiens) (P16473 whole entry, looked up): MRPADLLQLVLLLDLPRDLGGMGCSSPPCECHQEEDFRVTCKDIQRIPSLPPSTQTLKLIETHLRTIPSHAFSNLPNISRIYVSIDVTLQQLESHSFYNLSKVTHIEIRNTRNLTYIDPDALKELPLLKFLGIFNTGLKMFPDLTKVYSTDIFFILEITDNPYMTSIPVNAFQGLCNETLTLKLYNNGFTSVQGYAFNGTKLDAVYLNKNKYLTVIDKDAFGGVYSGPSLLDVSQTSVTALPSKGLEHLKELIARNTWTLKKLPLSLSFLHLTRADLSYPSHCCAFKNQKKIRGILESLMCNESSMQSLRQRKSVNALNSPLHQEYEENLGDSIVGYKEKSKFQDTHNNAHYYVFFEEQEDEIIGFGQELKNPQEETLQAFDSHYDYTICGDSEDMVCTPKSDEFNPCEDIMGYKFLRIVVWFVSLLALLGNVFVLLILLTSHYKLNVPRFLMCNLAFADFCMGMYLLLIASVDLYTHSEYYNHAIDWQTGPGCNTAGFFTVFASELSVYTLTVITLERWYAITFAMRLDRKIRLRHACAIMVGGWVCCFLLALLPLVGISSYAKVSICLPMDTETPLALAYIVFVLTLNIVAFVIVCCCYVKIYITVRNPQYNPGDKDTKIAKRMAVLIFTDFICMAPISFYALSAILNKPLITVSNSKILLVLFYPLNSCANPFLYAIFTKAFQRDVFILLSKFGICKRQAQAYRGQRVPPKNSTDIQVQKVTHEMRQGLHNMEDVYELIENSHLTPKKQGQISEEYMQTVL

For `C#C[C@]1(O)CC[C@H]2[C@@H]3CCC4=CC(=O)CC[C@]4(C)[C@H]3CC[C@@]21C`, the Potency result in [1], in [2], in test [3], in test [4], in [5] and in test [6] was “inactive” each time. The Potency result in test [7], in test [8], in test [9], in [10], in test [11] and in [12] was “inactive” throughout. Also, the Potency result in test [13] and in test [14] was “inactive” in each case.

For `CCOP(=S)(OCC)O/N=C(\C#N)c1ccccc1`, the Potency entry in test [1], in [2], in [3], in [4], in test [7] and in [15] was “inactive” throughout. In addition, the Potency result in test [16], in [8], in test [9], in [11], in test [18] and in test [12] was “inactive” each time. Also, the Potency entry in test [13] and in test [14] was “inactive” in each case. In addition, in [17], the compound was classed as inactive. Also, the activity change, positive = activation is 3.78% in test [19] (at 42.5 µM (top of the series)) and 4.34% in [19] (at 92.4 µM (top of the series)).

As for `O=C1C=CC(=O)C=C1`, the Potency result in test [1], in [3], in test [4], in test [5], in test [6] and in [7] was “inactive” throughout. Besides, the Potency entry in test [8], in test [10], in [11], in test [12], in test [13] and in test [14] was “inactive” in each case. Further, the Potency is 31.9 µM (active) and 22.4 µM (active) in test [2]; 49.2 µM (active) and 49 µM (active) in test [9].

`O=[N+]([O-])c1c(Cl)c(Cl)c(Cl)c(Cl)c1Cl`: the Potency entry in [1], in test [2], in test [3], in test [4], in test [5] and in test [7] was “inactive” in each case. Besides, the Potency result in test [9], in test [10], in test [11], in test [12], in test [13] and in test [14] was “inactive” in each case. Further, in test [17], the result was inactive.

Consider `O=Cc1ccco1`, for which the Potency result in test [1], in [2], in [3], in test [4], in [7] and in test [15] was “inactive” each time. Further, the Potency entry in test [16], in test [8], in test [9], in test [10], in test [11] and in test [18] was “inactive” in each case. In addition, the Potency result in test [12], in [13] and in test [14] was “inactive” throughout. Further, the call in [17] was inactive. In test [19] (at 92.4 µM (top of the series)), the activity change, positive = activation is 0.408% and 7.35%.

With `COc1ccc(C=O)cc1`, the Potency result in test [1], in [2], in test [3], in test [4], in test [5] and in test [6] was “inactive” throughout. Further, the Potency entry in test [7], in test [8], in [9], in [11], in test [12] and in test [13] was “inactive” throughout. Besides, the Potency entry in test [14] was “inactive”. Besides, the compound was called inactive in test [17].

For the compound `CCCCN(CC)c1c([N+](=O)[O-])cc(C(F)(F)F)cc1[N+](=O)[O-]`, the Potency entry in test [1], in [2], in test [3], in test [4], in [5] and in test [7] was “inactive” each time. For the same compound, the Potency result in test [15], in test [16], in [9], in [11], in [18] and in test [12] was “inactive” in each case. For the same compound, the Potency entry in [13] and in [14] was “inactive” each time. In addition, the Potency in test [8] was 8.77 µM (active) and 12.2 µM (active). Besides, the compound was classed as inactive in [17]. In addition, in test [19] (at 92.4 µM (top of the series)), the activity change, positive = activation is -0.494% and 5.99%.

These data come from PubChem BioAssay (Tox21).
